Bioassay records deposited in PubChem by National Center for Advancing Translational Sciences (NCATS).
Pol kappa inh = DNA polymerase kappa (human) inhibition. purified Pol kappa, fluorescent DNA synthesis assay, 10 min. Potency, µM (series often up to 107 µM), most hits filed as inhibitors. 400,000 tested, 0.53% active. AID 588579
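50 nM final substrate added after 15 min RT preincubation of 10 nM Pol kappa with compound; fluorescence read at 0 and 10 min.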
Pol beta inh = inhibitors of human DNA polymerase beta. P06746. AID 485314. Pol beta primer extension/strand displacement, fluorescence kinetic. Potency, µM (titrated, usually from 114 µM), hits mostly inhibitors. 340,000 tested, 1.3% active
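Reaction started by 50 nM substrate onto compound-treated Pol beta (10 nM, 15 min preincubation, room temperature); plates read at 0 min and 10 min. Normalized concentration-effect data fitted by four-parameter Hill equation.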
POLI inh = DNA polymerase iota (human) inhibition; Q9UNA4; Potency, µM (doses to about 115 µM), usual class: inhibitors; Pol iota fluorescent replication assay, 10 min; 390,000 tested, 1% active
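Pol iota at 10 nM preincubated 15 min with compounds at room temperature; reaction started with fluorescent substrate, 50 nM final. Fluorescence read kinetically at 0 and 10 min; buffer-only wells as negative control.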
WRN helicase inh = blocks human WRN helicase | WRN helicase unwinding, fluorescent forked duplex, kinetic | Potency, µM (highest dose often 114 µM), most hits filed as inhibitors | 360,000 tested, 0.46% active; also: nearly all actives have a fitted effect of over 55% in size
Target sequence (Q14191 whole entry, looked up): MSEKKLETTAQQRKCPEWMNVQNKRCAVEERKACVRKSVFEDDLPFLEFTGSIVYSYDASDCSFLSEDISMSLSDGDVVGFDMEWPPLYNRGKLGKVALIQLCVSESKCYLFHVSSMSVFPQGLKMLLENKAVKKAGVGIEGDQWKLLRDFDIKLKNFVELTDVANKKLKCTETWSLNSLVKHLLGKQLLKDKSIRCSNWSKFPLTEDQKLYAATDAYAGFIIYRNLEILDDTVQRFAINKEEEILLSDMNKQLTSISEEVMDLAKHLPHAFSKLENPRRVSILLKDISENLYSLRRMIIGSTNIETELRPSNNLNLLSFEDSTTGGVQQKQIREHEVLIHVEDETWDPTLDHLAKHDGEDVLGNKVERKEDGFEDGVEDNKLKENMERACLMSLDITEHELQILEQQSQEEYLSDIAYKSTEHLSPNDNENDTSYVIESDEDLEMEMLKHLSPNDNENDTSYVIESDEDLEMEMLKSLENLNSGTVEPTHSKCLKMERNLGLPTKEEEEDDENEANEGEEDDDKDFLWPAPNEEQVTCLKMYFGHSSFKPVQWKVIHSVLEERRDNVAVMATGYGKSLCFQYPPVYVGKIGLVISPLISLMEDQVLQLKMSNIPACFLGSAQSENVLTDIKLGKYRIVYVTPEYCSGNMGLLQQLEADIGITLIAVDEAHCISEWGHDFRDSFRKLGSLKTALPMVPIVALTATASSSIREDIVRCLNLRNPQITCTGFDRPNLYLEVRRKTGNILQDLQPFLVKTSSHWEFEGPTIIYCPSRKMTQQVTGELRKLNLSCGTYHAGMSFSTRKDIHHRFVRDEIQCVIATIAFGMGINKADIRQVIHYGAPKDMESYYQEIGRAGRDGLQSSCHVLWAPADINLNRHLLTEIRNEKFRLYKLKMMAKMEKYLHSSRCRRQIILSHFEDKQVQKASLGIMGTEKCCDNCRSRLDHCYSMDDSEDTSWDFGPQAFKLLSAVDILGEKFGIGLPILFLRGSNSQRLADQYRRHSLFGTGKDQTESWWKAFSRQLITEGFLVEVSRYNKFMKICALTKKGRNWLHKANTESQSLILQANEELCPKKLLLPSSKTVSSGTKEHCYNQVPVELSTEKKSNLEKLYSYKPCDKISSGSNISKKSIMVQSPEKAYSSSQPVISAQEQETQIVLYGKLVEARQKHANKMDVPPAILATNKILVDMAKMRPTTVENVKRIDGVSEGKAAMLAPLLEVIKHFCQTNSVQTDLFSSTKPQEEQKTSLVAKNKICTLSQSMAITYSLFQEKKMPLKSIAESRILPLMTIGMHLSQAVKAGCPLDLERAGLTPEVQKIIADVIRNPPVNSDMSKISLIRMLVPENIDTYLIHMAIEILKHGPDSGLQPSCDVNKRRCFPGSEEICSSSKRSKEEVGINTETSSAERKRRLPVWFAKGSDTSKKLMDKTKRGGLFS
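Kinetic fluorescence helicase assay: unwinding of a quenched forked DNA duplex (100 nM final) with 2 mM ATP final raises red fluorescence (525/598 nm). Compounds sat 15 min at room temperature with 20 nM WRN beforehand.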
PI5P4K alpha inh = PI5P4K alpha (human) kinase inhibition; PI5P4Kalpha enzyme, ADP-Glo luminescence, 60 min; stronger effect = lower value; max response, %; 330,000 tested, 1.2% active; AID 652105; P48426; active = max response of -50% or lower; inconclusive = between -30% and -50%; inactive = -30% or higher; also: value at the top dose of about 77 µM
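Compounds were pin-transferred onto PI5P4Kalpha and substrate in HEPES pH 7.4 buffer with EGTA, CHAPS and 5% DMSO. ATP (5 microM final) started the reaction, which ran 60 minutes at room temperature before ADP-Glo detection.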
POLH inh = blocks human DNA polymerase eta activity; Potency, µM (doses to about 114 µM), hits mostly inhibitors; recombinant Pol eta, fluorescent DNA replication assay; 390,000 tested, 1.2% active; Q9Y253
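Pol eta (10 nM) was preincubated with compounds for 15 min at room temperature, after which fluorescent replication substrate (50 nM final) was added to start the reaction. Fluorescence was read kinetically at 0 and 10 min.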
Of the large screens only hits and unclear results are named; the others gave an inactive call; ! = a repeat was not active. Only some compounds are listed: those with a hit (about 2.8% of all), similar ones and a draw of the others. Unless noted, calls follow the shape of the dose curve; as a rule, active = well fitted curve in the direction sought with a large enough effect; inconclusive = small, poorly fitted or top-dose-only effect, or another doubt; inactive = no such curve, though single readings can be large; an effect the other way counts as inactive or inconclusive.

Cc1ccc2cc(C#N)c(SCC(=O)NCc3ccco3)nc2c1	Pol beta inh 22µM, POLI inh inconclusive, POLH inh inconclusive
Cc1ccccc1N(C(=O)c1csnn1)C(C(=O)NC1CCCCC1)c1ccncc1 (stereo unspecified)	none
O=C1CCCC(O)=C1N=Nc1c(Cl)cc(C(F)(F)F)cc1Cl	Pol kappa inh inconclusive, Pol beta inh inconclusive, POLI inh 79µM, WRN helicase inh 79µM, PI5P4K alpha inh inconclusive
Cc1cc(=O)[nH]c2ccc(O)cc12	Pol kappa inh inconclusive, POLI inh 79µM (no result: Pol beta inh, WRN helicase inh, PI5P4K alpha inh, POLH inh)
CC(=O)N1CCc2cc(S(=O)(=O)CCC(=O)NCc3ccc4c(c3)OCO4)ccc21	Pol beta inh 45µM, POLH inh inconclusive
COc1ccc(C(=O)COC(=O)c2cccnc2Cl)c(OC)c1	Pol kappa inh inconclusive, Pol beta inh 12.6µM, POLI inh 39.8µM, PI5P4K alpha inh -74.5, POLH inh 50.1µM
CC(=O)c1ccc(-n2c(-c3cc(-c4ccco4)[nH]n3)n[nH]c2=S)cc1	WRN helicase inh inconclusive, PI5P4K alpha inh -57, POLH inh inconclusive
C=C1c2nc3ccccc3n2C=C(c2ccc(C)cc2)N1c1ccccc1	none (no result: Pol beta inh)
Cc1cccc(Nc2sc(C(=O)c3cc4cc(Cl)ccc4o3)c(N)c2C#N)c1	Pol beta inh 10µM, POLH inh inconclusive
COc1ccc(CN2C(=O)c3cccc4cccc(c34)C2c2nc3ccccc3[nH]2)cc1 (stereo unspecified)	none (no result: Pol kappa inh, Pol beta inh, POLI inh, POLH inh)
Cc1cc2cc3c(cc2nc1SCC(=O)N1CCN(C(=O)c2ccco2)CC1)OCO3	Pol beta inh inconclusive, POLI inh 70.8µM (no result: PI5P4K alpha inh)
CCN1CCN(Cc2ccc(NC(=O)c3ccc(C)c(/C=C/c4cnc(Nc5cc(N6CCNCC6)nc(C)n5)cn4)c3)cc2C(F)(F)F)CC1	POLI inh inconclusive, WRN helicase inh 20µM!, PI5P4K alpha inh -74, POLH inh 79µM
COCC(=O)N1CCC2(CC1)CN(c1cccc(-c3ccccc3)c1)C2	none (no result: Pol beta inh, POLI inh, WRN helicase inh, PI5P4K alpha inh, POLH inh)
Cc1cccc(NC(=O)CSc2nc(NS(=O)(=O)c3ccccc3)cc(=O)[nH]2)c1	Pol beta inh 31.6µM, POLI inh inconclusive
COc1cc(OC)c(NC(=O)c2cn(C)c(=O)c3cc(OC)c(OC)cc23)cc1Cl	POLH inh 56µM (no result: WRN helicase inh, PI5P4K alpha inh)
C/C(=N\NC(=O)Cc1c[nH]c2ccccc12)c1ccc2ccccc2c1	PI5P4K alpha inh -53
COc1ccc2c3c(cccc13)C(=O)N(O)C2=O	Pol beta inh 35µM
CC1=C(c2ccc(C)c(C)c2)S(=O)(=O)N=C1N1CCC(C(=O)Nc2cccc(F)c2)CC1	Pol beta inh 20µM, POLI inh inconclusive (no result: WRN helicase inh, PI5P4K alpha inh, POLH inh)
COc1ccc(-c2csc(/C(C#N)=C\c3ccc(O)c([N+](=O)[O-])c3)n2)cc1OC	WRN helicase inh inconclusive, PI5P4K alpha inh inconclusive
COc1ccc(C(=O)CCC(=O)Nc2ccc(OC)c(Cl)c2)cc1	Pol beta inh inconclusive (no result: WRN helicase inh, PI5P4K alpha inh)
Cc1ccccc1CSCC(=O)NNC(=S)NCC1CCCO1 (stereo unspecified)	Pol beta inh inconclusive, POLI inh 89µM
O=C(CN1CCN(C(C(=O)Nc2ccc(F)cc2)c2ccccc2)CC1)NC1CC1 (stereo unspecified)	none (no result: Pol beta inh)
O=C(Nc1nn[nH]n1)C12CC3CC(CC(C3)C1)C2	none (no result: PI5P4K alpha inh)
COc1ccc(N(Cc2cc(=O)[nH]c3ccccc23)C(=O)CCl)cc1	POLH inh 35.5µM
O=C(Nc1ccnn1C1CCN(C(=O)CCc2ccc(F)cc2)CC1)C1CCOC1 (stereo unspecified)	none
CCOC(=O)COc1ccc(Br)cc1/C=C\c1[nH]c(=O)[nH]c(=O)c1[N+](=O)[O-]	Pol beta inh inconclusive, POLI inh 89.1µM, PI5P4K alpha inh -74.0, POLH inh 12.6µM
Cc1ccc(C(=O)CSc2nnc(-c3ccccc3N)n2C)cc1	none
O=S(=O)(c1ccc(N=C2NN=C(c3cc(F)ccc3F)CS2)cc1)N1CCOCC1	PI5P4K alpha inh -51
Nc1ccc(C(=O)O)c(O)c1 (tested in a mixture with another compound)	none (no result: Pol beta inh, POLI inh, WRN helicase inh, PI5P4K alpha inh, POLH inh)
CCOc1ccccc1N(C)C(=O)Cn1cnc2sc(C)c(S(=O)(=O)N3CCC(C)CC3)c2c1=O	none (no result: WRN helicase inh, PI5P4K alpha inh)
CCN1CCN(c2ccccc2NC(=O)c2ccc(-n3cccn3)cc2)CC1	none (no result: Pol beta inh)
CC(=O)NC(C)(CC(=O)c1ccccc1)c1ccccc1 (stereo unspecified)	none (no result: Pol beta inh)
O=C(CSc1nnnn1-c1cccnc1)NCc1cccs1	none
Cc1ccc(S(=O)(=O)N2CCOCC2)cc1NC(=O)CSc1nc2ccccc2c(=O)n1Cc1ccccc1	none
O=C(O)c1ccccc1Nc1ccccc1C(=O)O	none (no result: PI5P4K alpha inh)
COc1ccc(Cc2c(-c3cccc(Cl)c3)nc3ccc(C)cn23)c(C)c1	none (no result: Pol kappa inh, Pol beta inh, POLI inh, POLH inh)
CCOc1cc(/C=C(\C#N)c2nc3ccccc3[nH]2)ccc1OC(C)C(=O)O (stereo unspecified)	PI5P4K alpha inh inconclusive
CC[C@@]1(O)C[C@H](O[C@H]2C[C@@H](N(C)C)[C@@H](O[C@H]3C[C@@H](O)[C@@H](O[C@H]4CCC(=O)[C@@H](C)O4)[C@@H](C)O3)[C@@H](C)O2)c2c(cc3c(c2O)C(=O)c2c(O)cccc2C3=O)[C@H]1C(=O)OC	Pol kappa inh 4.5µM (no result: Pol beta inh, POLI inh, WRN helicase inh, PI5P4K alpha inh, POLH inh)
N#CC1(NC(=O)COC(=O)/C=C/c2ccc3ccccc3n2)CCCCC1	Pol kappa inh inconclusive, Pol beta inh 13µM, POLI inh 45µM, PI5P4K alpha inh inconclusive, POLH inh inconclusive
CCCOc1ccc(F)cc1-c1cc(C(=O)NCc2cccc(Cl)c2)[nH]n1	none (no result: Pol kappa inh, Pol beta inh, POLI inh, POLH inh)
O=[N+]([O-])c1ccc(C(c2sc3nc(-c4ccco4)nn3c2O)N2CCC3(CC2)OCCO3)cc1 (stereo unspecified)	none (no result: WRN helicase inh, PI5P4K alpha inh)
COCCOC1CCN(C(=O)C2CCC(=O)N(CCc3ccccc3)C2)CC1 (stereo unspecified)	none
Cc1ccc(CSC2=Nc3ccccc3C3=NC(CC(=O)NCc4ccco4)C(=O)N23)cc1 (stereo unspecified)	Pol kappa inh inconclusive, Pol beta inh 25µM, POLI inh inconclusive, PI5P4K alpha inh inconclusive, POLH inh inconclusive
CN(C)c1nc(N/N=C/c2ccccc2O)nc(Nc2ccc(F)cc2)n1	Pol kappa inh inconclusive, Pol beta inh inconclusive, POLH inh 79µM
Cc1ccccc1NC(=O)C(=Cc1ccc(C(=O)O)cc1)C(=O)Nc1ccccc1C	POLI inh inconclusive, POLH inh 56µM
CCOC(=O)C1=CCN(S(=O)(=O)c2ccccc2F)C1c1cccc(C)c1 (stereo unspecified)	none (no result: Pol kappa inh, Pol beta inh, POLI inh, POLH inh)
COC(=O)C1=C(C)N(CCCC(=O)O)C(=O)NC1c1cccs1 (stereo unspecified)	PI5P4K alpha inh -73
CN(N)C(=S)NCc1ccccc1	none (no result: PI5P4K alpha inh)
CCN(CC)c1cc(C)c2cc(NC(=O)c3cc(OC)cc(OC)c3)ccc2n1	none (no result: WRN helicase inh, PI5P4K alpha inh)
Cc1c(OCC(=O)N2CCC(C(=O)NCCCC(=O)O)CC2)ccc2c1oc(=O)c1ccccc12	none
